Screening results: PubChem, National Center for Advancing Translational Sciences (NCATS)
MCF10A rerep: DNA re-replication induction in MCF 10a cells | MCF 10A DNA re-replication, Hoechst nuclear intensity, 48 h | Potency, µM (doses to about 46.1 µM), inactives show at the highest dose activity, positive = re-replication, hits mostly activators | actives 2.9% (n = 350,000); note: potency is the fitted concentration of half-maximal effect; % of control where 0% means no effect; nearly all actives have a fitted effect of over 50% in size
DRD3 agonist: D3 dopamine receptor (human) agonism | max activation, % | P35462 | actives 0.58% (n = 410,000) | D3R DiscoveRx beta-arrestin cells, luminescence, 90 min | AID 652048; in the data active = max activation above about 30%; note: 0% is about no effect
Target sequence (P35462 whole entry, looked up): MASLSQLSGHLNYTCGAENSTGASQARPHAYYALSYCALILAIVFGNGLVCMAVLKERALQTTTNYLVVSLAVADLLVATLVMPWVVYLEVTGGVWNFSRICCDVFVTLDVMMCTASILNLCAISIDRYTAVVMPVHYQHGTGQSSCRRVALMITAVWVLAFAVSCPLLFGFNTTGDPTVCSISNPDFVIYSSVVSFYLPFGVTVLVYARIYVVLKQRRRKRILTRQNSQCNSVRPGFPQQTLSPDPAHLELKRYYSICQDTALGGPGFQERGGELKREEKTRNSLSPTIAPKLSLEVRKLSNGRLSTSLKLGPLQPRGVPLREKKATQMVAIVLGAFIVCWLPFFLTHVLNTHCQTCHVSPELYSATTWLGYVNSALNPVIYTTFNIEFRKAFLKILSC
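Agonist-mode cell screen: cells plated at 1500/well and incubated overnight at 37 °C, then exposed to library compounds for 90 min at 37 °C. Detection reagent was added for 30–60 min at room temperature, and luminescence was read.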
SW480 rerep: induces DNA re-replication in SW480 colon adenocarcinoma cells; SW480 DNA re-replication, Hoechst DNA content imaging, 48 h; Potency, µM (highest dose often 46.1 µM), inactives show at the top dose re-replication activation, hits mostly activators; actives 1.8% (n = 340,000); AID 624297; note: potency is the fitted concentration of half-maximal effect; % of control where 0% means no effect; nearly all actives have a fitted effect of over 55% in size
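Readout is total intensity of Hoechst-stained nuclei, excited at 405 nm and collected at 500-530 nm. Compound treatment lasted 48 hr at 37 C in 5% CO2 before staining.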
KB-V1 MDR tox: KB-V1 MDR subline cytotoxicity | Potency, µM (highest dose often 46.1 µM), most hits filed as cytotoxic | actives 3.4% (n = 400,000) | KB-V1 MDR cells viability, CellTiter-Glo, 72 h; note: potency is the fitted concentration of half-maximal effect; % is set by controls: 0 for no effect and ±100 for the full control effect; nearly all actives have a fitted effect of over 60% in size
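Cytotoxicity via CellTiter-Glo luminescence after 72 h compound exposure at 37 degrees C. Cells: drug-selected KB-V1 line, DMEM phenol-red free plus 10% FBS. Compounds tested at multiple concentrations; normalized data fitted to concentration-effect curves.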
KB-3-1 cytotox: KB-3-1 parental cell cytotoxicity. KB-3-1 viability, CellTiter-Glo ATP luminescence, 72 h. Potency, µM (top dose mostly 46.1 µM), usual class: cytotoxic. actives 1.4% (n = 400,000); note: potency is the fitted concentration of half-maximal effect; % is set by controls: 0 for no effect and ±100 for the full control effect; nearly all actives have a fitted effect of over 60% in size
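Cytotoxicity measured as CellTiter-Glo luminescence after 72 h at 37 C. Compound titrations were pinned onto drug-naive KB-3-1 parental adenocarcinoma cells grown in DMEM with 10% FBS, and normalized data fitted to concentration-response curves.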
DRD3 antagonist: antagonists of human D3 dopamine receptor. P35462. actives 2.5% (n = 360,000). max response, negative = inhibition, %. AID 652054. D3R cells, DiscoveRx beta-arrestin luminescence, antagonist mode; hits give low values; in the data active = max response below about -50%; inconclusive = no clear call, values can overlap the other calls; note: % is set by controls: 0 for no effect and ±100 for the full control effect
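Cells expressing the human receptor were seeded at 1500 cells/well, incubated overnight at 37 degrees C in 5% CO2, then exposed to library compounds with dopamine controls for 90 minutes at 37 degrees C before luminescent detection.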
Active calls of the source: *; [ ] = remark or other dose. The list is not random: actives were taken first. Their share in the collection is about 8.9%. Unless noted, calls come from the whole dose curve; as a rule, active = well fitted curve in the direction sought with a large enough effect; inconclusive = small, poorly fitted or top-dose-only effect, or another doubt; inactive = no such curve, though single readings can be large; an effect the other way counts as inactive or inconclusive.

How did C[C@@H](C[C@@H](O)[C@H](O)C(C)(C)O)[C@@H]1CC[C@]2(C)C3=CC[C@H]4C(C)(C)C(=O)CC[C@]4(C)[C@H]3CC[C@@]12C do in these assays?
MCF10A rerep: inconclusive; DRD3 agonist: 45*; SW480 rerep: 2%; KB-V1 MDR tox: inconclusive; KB-3-1 cytotox: inconclusive; DRD3 antagonist: 120

How did CC(C)C[C@@H](CN)NC(=O)c1nc[nH]c1C(=O)N[C@@H](Cc1ccccc1)C(=O)CNC[C@H](C)NC(=O)c1nc[nH]c1C(=O)N[C@@H](C)C(=O)O do in these assays?
MCF10A rerep: -17%; DRD3 agonist: 43*; SW480 rerep: -29%; KB-V1 MDR tox: inactive; KB-3-1 cytotox: inactive; DRD3 antagonist: 21

What do the screens show for `CCCc1cc(=O)n2[nH]c(NC(=O)c3ccccc3Cl)nc2n1`?
DRD3 agonist: -22; KB-V1 MDR tox: inactive; KB-3-1 cytotox: inactive

How did COc1cc2c(C(=O)NCCCN3CCN(c4cccc(Cl)c4)CC3)cn(C)c(=O)c2cc1OC do in these assays?
MCF10A rerep: inconclusive; DRD3 agonist: 31*; SW480 rerep: -5%; KB-V1 MDR tox: inactive; KB-3-1 cytotox: inactive; DRD3 antagonist: -56*

What do the screens show for `Cc1ccc2c(c1)N(C(=O)Nc1cccc(C)c1C)CCO2`?
DRD3 agonist: -7; KB-V1 MDR tox: inactive; KB-3-1 cytotox: inactive

What do the screens show for `CCn1c2c(c3cc(Br)ccc31)CCC/C2=N\O`?
MCF10A rerep: 13µM*; DRD3 agonist: 36*; SW480 rerep: -3%; KB-V1 MDR tox: inconclusive; KB-3-1 cytotox: inconclusive; DRD3 antagonist: 10

Results for CCN(Cc1cc2cc(C)ccc2[nH]c1=O)C(=O)c1cccc(OC)c1 ?
MCF10A rerep: 11%; DRD3 agonist: -2; SW480 rerep: 6%; KB-V1 MDR tox: 9.2µM*; KB-3-1 cytotox: inactive; DRD3 antagonist: 3

What do the screens show for `O=C(CCl)N1N=C(c2cccs2)CC1c1ccco1` (centres undefined)?
MCF10A rerep: 18µM*; DRD3 agonist: -10; SW480 rerep: 12µM*; KB-V1 MDR tox: inconclusive; KB-3-1 cytotox: inconclusive; DRD3 antagonist: -28

What do the screens show for `CC(C)Cn1c(=O)c2ccccc2n2c(SCC(=O)N3c4ccccc4CC3C)nnc12` (centres undefined)?
MCF10A rerep: 2%; DRD3 agonist: 13; SW480 rerep: 2%; KB-V1 MDR tox: 1.8µM*; KB-3-1 cytotox: inactive; DRD3 antagonist: 38

What do the screens show for `O=C(C1=NOC2(C1)C(=O)Nc1ccccc12)N1CCCCC1` (centres undefined)?
DRD3 agonist: 8; KB-V1 MDR tox: inactive; KB-3-1 cytotox: inactive; DRD3 antagonist: 14

How did Cn1c(=O)c2c(nc(Oc3ccccc3)n2Cc2c(Cl)cccc2Cl)n(C)c1=O do in these assays?
DRD3 agonist: 6; KB-V1 MDR tox: inconclusive; KB-3-1 cytotox: inactive

How did COC(=O)C1=C(C)NC2=C(C(=O)c3ccccc32)C1c1cccc(OC)c1 (centres undefined) do in these assays?
MCF10A rerep: inconclusive; DRD3 agonist: 3; SW480 rerep: -13%; KB-V1 MDR tox: inactive; KB-3-1 cytotox: inactive; DRD3 antagonist: -14

How did Cc1ccc(C(C2=C(O)CC(C)(C)CC2=O)C2C(=O)CC(C)(C)CC2=O)s1 (centres undefined) do in these assays?
MCF10A rerep: 23µM*; DRD3 agonist: 3; SW480 rerep: inconclusive; KB-V1 MDR tox: inactive; KB-3-1 cytotox: inactive; DRD3 antagonist: 20

What do the screens show for `COc1ccc(-c2cnc(N)n2CC2CCCO2)cc1` (centres undefined)?
MCF10A rerep: inconclusive; DRD3 agonist: -13; SW480 rerep: -16%; KB-V1 MDR tox: inactive; KB-3-1 cytotox: inactive; DRD3 antagonist: inconclusive

How did COc1cccc(-c2cc(C(F)(F)F)n3nc(C)c(-c4ccccc4)c3n2)c1 do in these assays?
DRD3 agonist: -3; KB-V1 MDR tox: inactive; KB-3-1 cytotox: inactive

How did COc1ccc(C(CNC(=O)COc2ccc(C)cc2)N2CCCCC2)cc1 (centres undefined) do in these assays?
DRD3 agonist: -27; KB-V1 MDR tox: inactive; KB-3-1 cytotox: inactive

Results for O=C(Nc1cccc(Cl)c1)C1CCCN(S(=O)(=O)c2ccc(F)cc2)C1 (centres undefined) ?
MCF10A rerep: 28%; DRD3 agonist: -14; SW480 rerep: 10%; KB-V1 MDR tox: 6.5µM*; KB-3-1 cytotox: inconclusive; DRD3 antagonist: 12

Results for CCOc1ccc(C2C3=C(CC(C)(C)CC3=O)N(CC(=O)O)C3=C2C(=O)CC(C)(C)C3)cc1OCC ?
MCF10A rerep: 0.82µM*; DRD3 agonist: 9; SW480 rerep: -8%; KB-V1 MDR tox: inactive; KB-3-1 cytotox: inactive; DRD3 antagonist: 2

What do the screens show for `COc1ccc(/C=N\NC(=O)c2ccccc2Br)cc1COc1ccccc1`?
MCF10A rerep: -4%; DRD3 agonist: -2; SW480 rerep: inconclusive; KB-V1 MDR tox: inactive; KB-3-1 cytotox: inactive; DRD3 antagonist: -6

Results for CCCCOc1ccccc1C(=O)N(Cc1sccc1C)C1CCS(=O)(=O)C1 (centres undefined) ?
DRD3 agonist: -2

What do the screens show for `Cc1cc(C(=O)N/N=C2\CC(=O)CC(C)(C)C2)c(C)n1-c1ccc(F)cc1`?
MCF10A rerep: 8%; DRD3 agonist: -5; SW480 rerep: 3%; KB-V1 MDR tox: inconclusive; KB-3-1 cytotox: inactive; DRD3 antagonist: 0

What do the screens show for `CCCCn1nnnc1SCC(=O)NCc1ccccc1`?
MCF10A rerep: -1%; DRD3 agonist: -3; SW480 rerep: -8%; KB-V1 MDR tox: inactive; KB-3-1 cytotox: inactive; DRD3 antagonist: -55*

What do the screens show for `CCn1c(CN2CCN(c3ccc(Cl)cc3)CC2)nc2ccccc21`?
MCF10A rerep: 12%; DRD3 agonist: -1; SW480 rerep: -7%; KB-V1 MDR tox: inconclusive; KB-3-1 cytotox: inconclusive; DRD3 antagonist: inconclusive

How did CCN(CC)S(=O)(=O)c1ccc(N2CCOCC2)c(NC(=O)c2ccccc2)c1 do in these assays?
MCF10A rerep: 1%; DRD3 agonist: 4; SW480 rerep: -3%; KB-V1 MDR tox: inconclusive; KB-3-1 cytotox: inactive; DRD3 antagonist: -9

What do the screens show for `COCCCNc1oc(/C=C/c2ccccc2)nc1C#N`?
MCF10A rerep: 16µM*; DRD3 agonist: 0; SW480 rerep: 7.9µM*; KB-V1 MDR tox: inactive; KB-3-1 cytotox: inactive; DRD3 antagonist: 2

How did CCc1noc(C)c1C(=O)Nc1nc(-c2ccc(Cl)cc2Cl)cs1 do in these assays?
MCF10A rerep: 16µM*; DRD3 agonist: 6; SW480 rerep: 13%; KB-V1 MDR tox: inconclusive; KB-3-1 cytotox: inconclusive; DRD3 antagonist: 49

How did Cc1ccc(C)c(CNC(=O)CN2C(=O)CSc3ccc(S(=O)(=O)N(C)C)cc32)c1 do in these assays?
DRD3 agonist: -10; KB-V1 MDR tox: inactive; KB-3-1 cytotox: inactive
